# Compound activity as filed in PubChem.
# Rows were chosen to be rich in hits. Some 1.1% of all compounds tested hit in one or more screens of this group.
# BJeLR viability: BJeLR cell viability loss; inhibition, % (test concentration not listed); BJeLR (HRASV12) viability, CellTiter-Glo ATP luminescence, 48 h; actives 0.17% (n = 300,000); in the data active = inhibition above about 50%
# Mtb BioA inh: blocks M. tuberculosis BioA enzyme activity; purified M. tuberculosis BioA enzyme, plate reader; actives 0.096% (n = 360,000); inhibition, % at 9.99 µM; in the data active = inhibition above about 40%
# MazF activator: MazEF (E. coli) toxin RNase activation; P0AE70; actives 0.32% (n = 350,000); activation, % at 20 µM; FAM/BHQ RNA-DNA oligo cleavage fluorescence, 5 h; in the data active = activation above about 50%
# Target sequence (P0AE70 whole entry, looked up): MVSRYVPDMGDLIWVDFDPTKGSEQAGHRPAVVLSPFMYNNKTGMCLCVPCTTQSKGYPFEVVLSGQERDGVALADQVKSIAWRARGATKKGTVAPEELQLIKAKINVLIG
# Y pestis TopoI: inhibitors of Yersinia pestis topoisomerase I; Y. pestis Topo-I cleavage product accumulation, plate reader; activity, % at 10 µM; actives 0.064% (n = 360,000); AID 504884; in the data active = activity above about 50%, passing the limit was not always enough
# 3CLpro inhibitor: SARS-CoV 3CLpro protease inhibition | actives 0.14% (n = 290,000) | inhibition, % at 6 µM | recombinant SARS-CoV 3CLpro, quenched FRET peptide cleavage; in the data active = inhibition above about 12%
# PfHsp40 yeast: rescue of PfHsp40-mediated yeast toxicity. S. cerevisiae expressing PfHsp40, growth rescue, ATP luminescence. growth rescue, % at 12.5 µM. actives 0.68% (n = 340,000). AID 504582; in the data active = growth rescue above about 28%, passing the limit was not always enough;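 note: yeast W303a lacking pdr1 and pdr3 grown in galactose medium; growth measured after three days at 30 °C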
# Starred values were filed as active, the others as inactive; . = not tested or not shown.
SMILES,BJeLR viability,Mtb BioA inh,MazF activator,Y pestis TopoI,3CLpro inhibitor,PfHsp40 yeast
CO[C@H]1CN(C)C(=O)c2cc(NC(=O)c3cc(C)on3)ccc2OC[C@@H](C)N(CC2CC2)C[C@@H]1C,.,-1,.,.,.,.
Cc1ccc(C(=O)Oc2cc(N)n(S(=O)(=O)c3ccc(F)cc3)n2)cc1,0,1,68*,1,0,-1
OC(c1ccc(OCc2ccccc2)cc1)c1nnc(-c2ccccc2)o1 (stereo not drawn),0,-3,96*,31,2,9
CCCC#Cc1ccc2c(c1)O[C@@H](CN(C)C(=O)COC)[C@@H](C)CN([C@H](C)CO)S2(=O)=O,.,2,.,.,.,.
COc1ccc2[nH]c3c(c2c1)CCN1C(=O)N([C@@H](C)C(=O)NCCc2ccc(F)cc2)C(=O)[C@]31C,-4,1,-25,24,1,58*
Oc1ccccc1C=NNC(=S)NC1CC2C=CC1C2 (stereo not drawn),.,1,2,11,.,.
COc1ccc(NC(=O)Nc2cccc([N+](=O)[O-])c2)cc1Cl,10,2,106*,-18,5,-1
NC(=O)C1CCN(c2ccc3c(c2)S(=O)(=O)c2ccccc2C3=O)CC1,-3,-2,-80,1,.,-1
O=C(Nc1cccc(-c2csc(Nc3ccccc3)n2)c1)c1ccccc1,-7,-1,18,-24,.,73*
CCCCCCCCCCOC(=O)Cn1c(COc2cccc(C)c2)[n+](C)c2ccccc21,3,13,-113,-9,-2,213*
CN(C)CC(=O)N[C@@H]1CC[C@@H](CCNC(=O)Nc2ccc(C(F)(F)F)cc2)O[C@@H]1CO,.,1,.,.,.,.
COc1cccc(C(=O)Nc2sc(C(C)C)cc2C(N)=O)c1OC,-3,.,-1,7,7,604*
Cc1cccc(S(=O)(=O)N[C@@H]2CC[C@@H](CCNC(=O)CCN3CCCCC3)O[C@H]2CO)c1,.,-4,.,.,.,.
CC1(C)CCC[C@]2(C)[C@H]3Cc4cc(O)ccc4O[C@]3(C)CC[C@@H]12,.,1,-7,29,.,93*
CC(=O)NC(c1cccs1)c1cc([N+](=O)[O-])c2cccnc2c1O (stereo not drawn),20,.,2,-13,2,243*
CC(C)=CCc1c(O)cc2c(=O)c3ccc(O)cc3oc2c1O,3,1,22,-1,.,147*
C/C=C/c1ccc2c(c1)O[C@@H](CN(C)C(=O)C1CC1)[C@@H](C)CN([C@H](C)CO)S2(=O)=O,.,3,.,.,.,.
NS(=O)(=O)c1ccc(N=Nc2ccc(O)c3ncccc23)cc1,33,.,1,-6,1,0
O=C1CC(O)(C(F)F)Oc2ccc3ccccc3c21 (stereo not drawn),15,.,-2,-1,3,0
COCCNC(=O)c1cn(C)c2ccc(S(=O)(=O)N3CCCC3)cc2c1=O,-3,0,1,-3,5,0
O=C(N/N=C/c1c(O)n(-c2ccccc2Cl)c(=O)c2ccccc12)C1COc2ccccc2O1 (stereo not drawn),-1,.,-14,1,2,4
Cc1csc(NC(=O)c2nc(-c3ccccc3)n(-c3ccccc3)n2)n1,-1,-1,8,8,-2,0
COc1ccc(/C=N/Nc2ccc([N+](=O)[O-])cc2S(=O)(=O)N2CCN(C)CC2)cc1,4,1,166*,-4,1,-1
Oc1ccccc1N=Cc1ccc[nH]1,-5,-1,4,-7,4,55*
Cc1cccc(Nc2nc(N)nc(CCl)n2)c1,94*,0,7,-4,-3,0
C[C@@H]1CCCCO[C@H](CN(C)CC2CCCCC2)[C@@H](C)CN([C@@H](C)CO)C(=O)c2cc(NS(=O)(=O)c3cn(C)cn3)ccc2O1,.,0,.,.,.,.
CC1COc2ccccc2N1S(=O)(=O)c1ccc(Cl)cc1 (stereo not drawn),0,.,-15,26,-1,32*
O=C(Nc1nc(-c2ccccn2)cs1)c1ccco1,8,.,-14,-7,7,43*
Cn1cnc(S(=O)(=O)N2CCCCN3[C@H](CO)[C@@H](c4ccc(-c5cccc(F)c5)cc4)[C@@H]3C2)c1,.,-4,.,.,.,.
